This is an account of results in publication PMC7862700, “An all-to-all approach to the identification of sequence-specific readers for epigenetic DNA modifications on cytosine”.

Holding throughout (test): DAPPL (digital affinity profiling via proximity ligation, sequencing); 10 mM Tris-HCl pH 7.5, 50 mM NaCl, 1 mM DTT, 4% glycerol, room temperature, 30 min; GST-TFs on glutathione beads, 16-mer random dsDNA library, 0.1% formaldehyde crosslink after washing; high values mean tight binding
One test addresses HSF1 (Homo sapiens, UniProt Q00613 1-529). The conditions noted are these: protein: recombinant; tags: N-terminal GST; chain copies: 3; dsDNA, one strand shown. Summed up: (§1)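 Each value of binding signal is a hexamer's read frequency for a factor divided by the same hexamer's frequency in the tag-only sample. Barcoded, bead-captured GST fusions of human transcription factors made in yeast were pooled with that sample and incubated with 200 nmole of a random double-stranded 16-mer DNA library in Tris/NaCl/DTT/glycerol buffer at room temperature for 30 min. Washing, 0.1% formaldehyde crosslinking, proximity ligation, PCR and Illumina NextSeq500 sequencing followed.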

For the next test, the target named is T1, ELK1 (Homo sapiens, UniProt P19419 1-428).
T1 sequence: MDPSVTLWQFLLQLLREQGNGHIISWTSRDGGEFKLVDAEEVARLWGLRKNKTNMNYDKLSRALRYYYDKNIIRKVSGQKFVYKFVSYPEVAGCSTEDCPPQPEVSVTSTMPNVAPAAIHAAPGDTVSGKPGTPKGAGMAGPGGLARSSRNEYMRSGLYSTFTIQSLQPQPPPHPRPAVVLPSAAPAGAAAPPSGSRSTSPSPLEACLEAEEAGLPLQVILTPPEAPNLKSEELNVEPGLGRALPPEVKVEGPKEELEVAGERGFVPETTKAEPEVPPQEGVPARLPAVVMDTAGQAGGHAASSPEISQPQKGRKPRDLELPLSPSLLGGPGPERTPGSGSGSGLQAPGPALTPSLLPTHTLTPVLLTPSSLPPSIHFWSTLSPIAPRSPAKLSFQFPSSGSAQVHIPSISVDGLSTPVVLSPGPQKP
The conditions noted are these: protein: recombinant; tags: N-terminal GST; dsDNA, one strand shown. In outline: as §1

Another test deals with T2, ERG (Homo sapiens, UniProt P11308 1-479).
T2 sequence: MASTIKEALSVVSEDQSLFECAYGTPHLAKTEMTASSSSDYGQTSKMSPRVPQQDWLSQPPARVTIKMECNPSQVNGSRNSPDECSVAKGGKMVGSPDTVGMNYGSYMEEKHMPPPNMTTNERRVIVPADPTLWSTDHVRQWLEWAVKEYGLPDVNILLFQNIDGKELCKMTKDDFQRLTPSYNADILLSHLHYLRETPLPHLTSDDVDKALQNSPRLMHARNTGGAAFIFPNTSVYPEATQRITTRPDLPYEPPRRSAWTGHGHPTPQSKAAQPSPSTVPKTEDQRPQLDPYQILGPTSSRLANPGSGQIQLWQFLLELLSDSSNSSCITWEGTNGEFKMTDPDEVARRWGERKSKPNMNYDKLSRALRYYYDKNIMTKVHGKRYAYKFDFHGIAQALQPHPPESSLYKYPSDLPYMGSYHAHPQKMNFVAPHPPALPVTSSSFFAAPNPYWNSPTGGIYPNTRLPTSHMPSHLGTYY
The conditions noted are these: protein: recombinant; tags: N-terminal GST; dsDNA, one strand shown. Summed up:
as §1

The next test deals with T3, EHF (Homo sapiens, UniProt Q9NZC4 1-300).
T3 sequence: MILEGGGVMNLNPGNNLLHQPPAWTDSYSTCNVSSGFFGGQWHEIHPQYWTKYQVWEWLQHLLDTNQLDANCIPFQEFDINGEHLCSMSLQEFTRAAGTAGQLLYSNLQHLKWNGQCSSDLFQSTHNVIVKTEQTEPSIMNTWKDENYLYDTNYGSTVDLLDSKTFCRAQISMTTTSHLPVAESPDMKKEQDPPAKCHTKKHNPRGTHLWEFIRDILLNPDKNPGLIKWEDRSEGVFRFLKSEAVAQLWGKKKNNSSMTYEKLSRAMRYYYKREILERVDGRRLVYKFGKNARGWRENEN
The settings on record: protein: recombinant; tags: N-terminal GST; dsDNA, one strand shown. In outline:
as §1

The target in a further test is SPI1 (Homo sapiens, UniProt P17947 1-270). The settings on record: protein: recombinant; tags: N-terminal GST; dsDNA, one strand shown. In outline: as §1
The target of a further test is T4, ELK3 (Homo sapiens, UniProt P41970 1-407).
T4 sequence: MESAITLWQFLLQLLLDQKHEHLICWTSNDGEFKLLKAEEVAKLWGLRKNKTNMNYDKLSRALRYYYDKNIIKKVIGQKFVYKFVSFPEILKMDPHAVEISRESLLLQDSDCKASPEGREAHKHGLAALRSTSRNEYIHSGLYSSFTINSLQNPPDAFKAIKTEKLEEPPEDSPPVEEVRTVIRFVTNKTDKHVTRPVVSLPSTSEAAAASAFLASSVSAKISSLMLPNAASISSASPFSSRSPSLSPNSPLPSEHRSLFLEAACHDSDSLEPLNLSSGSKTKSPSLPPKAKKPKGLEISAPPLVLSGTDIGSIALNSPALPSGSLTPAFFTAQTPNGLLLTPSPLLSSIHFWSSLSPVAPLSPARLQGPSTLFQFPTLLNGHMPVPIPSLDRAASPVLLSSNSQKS
The settings on record: protein: recombinant; tags: N-terminal GST; dsDNA, one strand shown. Summed up: as §1

A further test deals with T5, SPIC (Homo sapiens, UniProt Q8N5J4 1-248).
T5 sequence: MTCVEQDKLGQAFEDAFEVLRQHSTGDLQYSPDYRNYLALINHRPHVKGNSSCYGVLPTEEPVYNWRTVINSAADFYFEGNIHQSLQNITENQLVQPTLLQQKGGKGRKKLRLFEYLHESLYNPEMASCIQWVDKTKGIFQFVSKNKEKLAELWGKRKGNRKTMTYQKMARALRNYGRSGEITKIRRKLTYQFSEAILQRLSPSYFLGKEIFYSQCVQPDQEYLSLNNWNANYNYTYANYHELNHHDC
The conditions noted are these: protein: recombinant; tags: N-terminal GST; dsDNA, one strand shown. In outline: as §1

The next test concerns the target ELF4 (Homo sapiens, UniProt Q99607 1-663). The settings on record: protein: recombinant; tags: N-terminal GST; dsDNA, one strand shown. Summed up: as §1
For another test, the target named is T6, ETV2 (Homo sapiens, UniProt O00321 1-342).
T6 sequence: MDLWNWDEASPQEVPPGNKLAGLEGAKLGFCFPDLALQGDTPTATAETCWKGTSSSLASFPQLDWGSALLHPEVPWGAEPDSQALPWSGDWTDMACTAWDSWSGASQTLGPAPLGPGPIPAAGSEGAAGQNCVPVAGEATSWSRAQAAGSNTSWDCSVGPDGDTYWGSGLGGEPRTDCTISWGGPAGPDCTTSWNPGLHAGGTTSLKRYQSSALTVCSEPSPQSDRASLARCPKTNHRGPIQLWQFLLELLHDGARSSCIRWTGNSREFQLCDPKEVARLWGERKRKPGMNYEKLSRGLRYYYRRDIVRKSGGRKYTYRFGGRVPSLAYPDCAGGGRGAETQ
The settings on record: protein: recombinant; tags: N-terminal GST; dsDNA, one strand shown. Summed up: as §1

In the next test the target is T7, ELF3 (Homo sapiens, UniProt P78545 1-371).
T7 sequence: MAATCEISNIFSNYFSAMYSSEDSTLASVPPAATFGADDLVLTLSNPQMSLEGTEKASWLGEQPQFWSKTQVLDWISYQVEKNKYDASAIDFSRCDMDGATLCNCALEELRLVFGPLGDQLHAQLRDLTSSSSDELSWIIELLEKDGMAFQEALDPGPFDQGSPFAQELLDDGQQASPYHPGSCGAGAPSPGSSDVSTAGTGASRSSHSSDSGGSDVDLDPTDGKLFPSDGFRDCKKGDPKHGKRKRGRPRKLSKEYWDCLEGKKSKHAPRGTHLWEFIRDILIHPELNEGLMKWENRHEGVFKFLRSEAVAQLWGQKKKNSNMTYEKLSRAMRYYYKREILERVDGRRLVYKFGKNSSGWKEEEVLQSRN
The settings on record: protein: recombinant; tags: N-terminal GST; dsDNA, one strand shown. Summed up: as §1

The target in a further test is CRX (Homo sapiens, UniProt O43186 1-299). The settings on record: protein: recombinant; tags: N-terminal GST; dsDNA, one strand shown. Summed up: as §1
Sequence of CRX (O43186 whole entry): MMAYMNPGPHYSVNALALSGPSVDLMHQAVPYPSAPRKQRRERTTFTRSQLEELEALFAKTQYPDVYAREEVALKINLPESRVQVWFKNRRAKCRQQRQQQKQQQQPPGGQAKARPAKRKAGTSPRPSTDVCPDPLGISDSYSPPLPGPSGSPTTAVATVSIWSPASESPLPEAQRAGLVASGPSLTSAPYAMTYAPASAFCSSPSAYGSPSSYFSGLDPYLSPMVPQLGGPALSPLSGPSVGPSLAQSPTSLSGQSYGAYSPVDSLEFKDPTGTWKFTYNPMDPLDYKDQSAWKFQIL
Another test has as its target ETV1 (Homo sapiens, UniProt P50549 1-477). The settings on record: protein: recombinant; tags: N-terminal GST; dsDNA, one strand shown. Summed up:
as §1

In the next test the target is T8, ETV3L (Homo sapiens, UniProt Q6ZN32 1-361).
T8 sequence: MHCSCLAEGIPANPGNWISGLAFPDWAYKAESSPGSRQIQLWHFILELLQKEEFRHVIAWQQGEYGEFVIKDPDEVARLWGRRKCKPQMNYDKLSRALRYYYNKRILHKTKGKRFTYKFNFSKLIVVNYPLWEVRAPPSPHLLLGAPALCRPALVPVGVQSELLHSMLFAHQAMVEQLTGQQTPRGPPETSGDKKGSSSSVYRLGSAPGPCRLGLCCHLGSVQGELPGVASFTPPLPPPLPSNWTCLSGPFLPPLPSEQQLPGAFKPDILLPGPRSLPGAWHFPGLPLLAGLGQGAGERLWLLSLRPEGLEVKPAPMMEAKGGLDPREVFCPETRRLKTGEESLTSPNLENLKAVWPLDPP
The conditions noted are these: protein: recombinant; tags: N-terminal GST; dsDNA, one strand shown. Summed up:
as §1

Another test concerns the target T9, SPDEF (Homo sapiens, UniProt O95238 1-335).
T9 sequence: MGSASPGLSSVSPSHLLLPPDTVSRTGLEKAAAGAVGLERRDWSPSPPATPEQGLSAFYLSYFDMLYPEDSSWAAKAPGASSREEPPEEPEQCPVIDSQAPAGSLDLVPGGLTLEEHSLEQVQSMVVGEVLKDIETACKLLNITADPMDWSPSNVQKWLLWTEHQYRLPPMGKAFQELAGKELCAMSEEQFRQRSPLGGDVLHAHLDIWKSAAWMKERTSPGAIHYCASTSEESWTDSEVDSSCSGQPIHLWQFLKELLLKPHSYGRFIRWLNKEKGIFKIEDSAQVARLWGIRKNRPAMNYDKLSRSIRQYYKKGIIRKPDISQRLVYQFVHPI
The settings on record: protein: recombinant; tags: N-terminal GST; dsDNA, one strand shown. In outline:
as §1

Sequence of HSF1 (Q00613 whole entry, the tested form may be a part): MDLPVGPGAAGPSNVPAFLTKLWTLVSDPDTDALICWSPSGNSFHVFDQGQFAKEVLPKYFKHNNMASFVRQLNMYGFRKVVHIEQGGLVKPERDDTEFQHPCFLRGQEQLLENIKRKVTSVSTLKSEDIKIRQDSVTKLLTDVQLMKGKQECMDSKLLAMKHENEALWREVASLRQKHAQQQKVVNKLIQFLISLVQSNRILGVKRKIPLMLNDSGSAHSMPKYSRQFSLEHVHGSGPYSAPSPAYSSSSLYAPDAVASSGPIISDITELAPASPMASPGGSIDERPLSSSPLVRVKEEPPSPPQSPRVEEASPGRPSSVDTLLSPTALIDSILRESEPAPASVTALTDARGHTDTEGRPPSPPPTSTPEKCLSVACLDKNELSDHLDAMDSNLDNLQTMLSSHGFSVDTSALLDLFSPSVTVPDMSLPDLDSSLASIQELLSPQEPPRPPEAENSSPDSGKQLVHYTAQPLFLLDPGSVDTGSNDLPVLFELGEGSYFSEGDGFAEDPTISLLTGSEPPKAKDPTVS
Sequence of ELF4 (Q99607 whole entry): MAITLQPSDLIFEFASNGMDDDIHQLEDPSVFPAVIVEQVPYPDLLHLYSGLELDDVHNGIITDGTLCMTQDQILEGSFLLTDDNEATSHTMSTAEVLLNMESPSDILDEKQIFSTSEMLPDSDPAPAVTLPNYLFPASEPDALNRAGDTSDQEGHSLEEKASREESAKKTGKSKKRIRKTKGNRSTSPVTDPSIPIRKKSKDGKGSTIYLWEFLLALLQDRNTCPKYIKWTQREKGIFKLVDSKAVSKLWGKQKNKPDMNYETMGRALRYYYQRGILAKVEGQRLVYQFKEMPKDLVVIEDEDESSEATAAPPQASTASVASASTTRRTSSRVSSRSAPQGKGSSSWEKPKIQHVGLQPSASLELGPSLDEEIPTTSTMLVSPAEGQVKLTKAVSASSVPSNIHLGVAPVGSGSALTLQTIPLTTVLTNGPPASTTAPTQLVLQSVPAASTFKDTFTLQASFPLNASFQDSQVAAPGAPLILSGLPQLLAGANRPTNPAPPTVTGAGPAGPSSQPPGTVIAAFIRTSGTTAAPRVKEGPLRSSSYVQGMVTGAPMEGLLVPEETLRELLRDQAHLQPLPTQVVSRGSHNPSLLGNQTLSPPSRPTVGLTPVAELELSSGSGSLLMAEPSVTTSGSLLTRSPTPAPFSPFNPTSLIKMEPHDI
Sequence of ETV1 (P50549 whole entry): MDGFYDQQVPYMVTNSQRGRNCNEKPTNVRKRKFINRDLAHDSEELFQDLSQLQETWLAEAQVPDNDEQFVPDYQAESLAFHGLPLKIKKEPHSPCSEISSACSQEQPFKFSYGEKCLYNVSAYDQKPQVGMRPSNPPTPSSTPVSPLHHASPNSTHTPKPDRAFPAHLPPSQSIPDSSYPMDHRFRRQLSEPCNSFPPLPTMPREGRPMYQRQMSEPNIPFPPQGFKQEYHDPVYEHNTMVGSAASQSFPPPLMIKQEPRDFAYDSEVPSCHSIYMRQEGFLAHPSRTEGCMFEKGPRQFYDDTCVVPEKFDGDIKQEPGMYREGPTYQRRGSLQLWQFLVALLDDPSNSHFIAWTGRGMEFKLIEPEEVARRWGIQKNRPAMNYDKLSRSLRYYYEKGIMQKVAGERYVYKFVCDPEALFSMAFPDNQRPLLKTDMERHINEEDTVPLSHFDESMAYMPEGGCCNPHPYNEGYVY

CGAGTA: the binding signal with HSF1 was 1.1 fold enrichment (6-mer frequency, TF over GST control).
For AGAGAA, the binding signal with HSF1 is 1.36 fold enrichment (6-mer frequency, TF over GST control).
For the sequence TGGATC, the binding signal with ELK1 was 1.01 fold enrichment (6-mer frequency, TF over GST control); with ERG it was 1.02 fold enrichment (6-mer frequency, TF over GST control); in the test with EHF, 1 fold enrichment (6-mer frequency, TF over GST control); with SPI1, 1.03 fold enrichment (6-mer frequency, TF over GST control); with ELK3 it was 1.09 fold enrichment (6-mer frequency, TF over GST control); with HSF1 it was 1.16 fold enrichment (6-mer frequency, TF over GST control). Moreover, the binding signal with SPIC is 1.11 fold enrichment (6-mer frequency, TF over GST control); with ELF4, 1.02 fold enrichment (6-mer frequency, TF over GST control); with ETV2 it was 1.03 fold enrichment (6-mer frequency, TF over GST control); with ELF3, 1.06 fold enrichment (6-mer frequency, TF over GST control); with CRX, 1.15 fold enrichment (6-mer frequency, TF over GST control); with ETV1, 1.01 fold enrichment (6-mer frequency, TF over GST control). The binding signal was 1.12 fold enrichment (6-mer frequency, TF over GST control) with ETV3L and 1.09 fold enrichment (6-mer frequency, TF over GST control) with SPDEF.
Take GGGAAT: the binding signal with HSF1 was 1.09 fold enrichment (6-mer frequency, TF over GST control).
